Source: PubChem BioAssay (National Center for Advancing Translational Sciences (NCATS))
G9a inh = G9a (human) methyltransferase inhibition; Q96KQ7; G9a H3K9 monomethylation, AlphaScreen, 2 h; Potency, µM (doses to about 102 µM), hits mostly inhibitors; 350,000 compounds, 8.8% hits; also: nearly all actives have a fitted effect of over 75% in size
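Chemiluminescent proximity detection of H3K9 monomethylation, read after 10 min bead incubation in the dark. Reaction: 20 nM G9a, 500 nM biotin-H3K9 peptide, 20 uM SAM cofactor, 2 h, room temperature, following 15 min enzyme-compound preincubation.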
JMJD2A Tudor = inhibitors of human JMJD2A Tudor domain | 390,000 compounds, 4.4% hits | AlphaScreen JMJD2A-Tudor / H3K4me3 peptide binding | O75164 | Potency, µM (highest dose often 114 µM), actives largely listed as inhibitors; also: nearly all actives have a fitted effect of over 50% in size
PLK1 PBD block = PLK1 (human) polo-box domain binding inhibition; Potency, µM, actives largely listed as inhibitors; AID 720504; 360,000 compounds, 2.8% hits; Plk1 PBD binding of FITC phosphopeptide, fluorescence polarization; P53350; also: series mostly up to about 57 µM; nearly all actives have a fitted effect of over 65% in size
Target sequence (P53350 whole entry, looked up, the tested form may be a part): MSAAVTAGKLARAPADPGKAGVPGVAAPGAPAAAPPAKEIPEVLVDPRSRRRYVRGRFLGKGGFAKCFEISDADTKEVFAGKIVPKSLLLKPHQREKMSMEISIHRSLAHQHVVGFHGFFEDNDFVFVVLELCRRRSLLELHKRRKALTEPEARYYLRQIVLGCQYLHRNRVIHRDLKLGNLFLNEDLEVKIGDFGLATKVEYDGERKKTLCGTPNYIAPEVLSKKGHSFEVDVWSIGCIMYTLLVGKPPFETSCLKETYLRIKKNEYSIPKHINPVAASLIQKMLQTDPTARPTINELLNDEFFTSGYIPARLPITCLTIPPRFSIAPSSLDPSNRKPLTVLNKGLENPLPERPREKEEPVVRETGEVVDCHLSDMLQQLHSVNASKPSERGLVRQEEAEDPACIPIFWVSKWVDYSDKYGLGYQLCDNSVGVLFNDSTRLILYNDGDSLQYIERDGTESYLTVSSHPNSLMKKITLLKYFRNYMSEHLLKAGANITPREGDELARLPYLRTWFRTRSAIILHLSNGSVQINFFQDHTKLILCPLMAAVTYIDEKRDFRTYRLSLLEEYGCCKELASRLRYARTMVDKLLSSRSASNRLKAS
HP1b binding inh = inhibitors of HP1-beta chromodomain binding to methylated histone tails | P83916 | AlphaScreen HP1-beta / biotin-H3K9me3 peptide binding | Potency, µM (titrated, usually from 114 µM), most hits filed as inhibitors | 390,000 compounds, 0.56% hits | AID 540317; also: nearly all actives have a fitted effect of over 70% in size
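HP1-beta protein (50 nM final) preincubated 30 min at room temperature with biotinylated H3(1-18)K9me3 peptide (50 nM) in PBS pH 7.4, 0.01% Tween-20, then compound added for 30 min. AlphaScreen streptavidin donor/nickel chelate acceptor beads (10 ug/mL final), 30 min dark, luminescence read.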
Sfp inh = Sfp phosphopantetheinyl transferase inhibition. Biochemical Sfp PPTase activity, qHTS. AID 1490. 310,000 compounds, 3.5% hits. Potency, µM, hits mostly inhibitors;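 also: the enzyme is Sfp with the accession as filed and its product quenches rhodamine fluorescence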
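After 15 min at room temperature with compound, 15 nM Sfp received 5 uM rhodamine-CoA plus 12.5 uM BHQ-2-ybbR (50 mM Hepes pH 7.6, 10 mM MgCl2). Rate came from the fluorescence difference over 30 min, ex 525/em 598 nm.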
BAZ2B block = blocks human BAZ2B. Q9UIF8. AlphaScreen BAZ2B-H3K14Ac peptide displacement. Potency, µM (series often up to 114 µM), hits mostly inhibitors. 360,000 compounds, 4.4% hits; also: nearly all actives have a fitted effect of over 60% in size
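BAZ2B (50 nM) with biotin-H3(5-23)K14Ac peptide (50 nM) in PBS pH 7.4, 0.01% Tween-20, preformed 30 min, then compound 30 min at room temperature; top concentration 110uM. AlphaScreen streptavidin donor/nickel chelate acceptor beads (10 ug/mL final), 20 min dark, signal read.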
Hits are given with their value; [ ] = remark or other dose. The list is not random: actives were taken first. Their share in the collection is about 12%. Calls follow the shape of the dose curve; as a rule, active = well fitted curve in the direction sought with a large enough effect; inconclusive = small, poorly fitted or top-dose-only effect, or another doubt; inactive = no such curve, though single readings can be large; an effect the other way counts as inactive or inconclusive.

Screening CCC(Sc1nc2ccc(N)cc2s1)C(=O)Nc1nccs1 (stereo not given) returned G9a inh 12.6µM, JMJD2A Tudor 50.1µM, PLK1 PBD block inactive, HP1b binding inh inactive, Sfp inh inactive and BAZ2B block inactive.
`CCOC(=O)C(CS)NCCN[C@@H](CS)C(=O)OCC` (stereo not given in full) gave G9a inh inconclusive and Sfp inh 1.6µM.
Screening CC(=O)NC(c1cc(Cl)c2ccccc2c1O)C(C)C (stereo not given) returned G9a inh inactive[0.501 µM], JMJD2A Tudor inactive, HP1b binding inh inactive and BAZ2B block inactive.
For COc1ccc2c(c1)O[C@@H](c1cccc(C(F)(F)F)c1)[C@H](OC(=O)NCc1ccc3c(c1)OCO3)C2=O the results were Sfp inh inactive.
Screening O=C(CSc1nnc(SCc2ccccc2)s1)N/N=C/C=C/c1ccco1 returned G9a inh 12.6µM, JMJD2A Tudor 39.8µM, PLK1 PBD block inconclusive, HP1b binding inh 25.1µM, Sfp inh 35.5µM and BAZ2B block 25.1µM.
`C=CCn1c(SCC)nc2ccccc2c1=O` gave JMJD2A Tudor inactive and HP1b binding inh inactive.
Screening CCOc1cc(/C=C2/C(=O)N(c3ccccc3)N=C2C)ccc1OC(=O)c1cccs1 returned G9a inh 40µM, JMJD2A Tudor inconclusive, PLK1 PBD block 2.1µM, HP1b binding inh inactive, Sfp inh inactive and BAZ2B block 50µM.
Screening CCC(=O)Nc1cccc(-c2nnc(SCC(=O)c3ccccc3)n2C)c1 returned G9a inh inconclusive, JMJD2A Tudor 39.8µM, PLK1 PBD block 26.7µM, HP1b binding inh inconclusive and Sfp inh 79.4µM.
For Cc1cn([C@H]2C[C@H](O)[C@@H](CNCc3ccc(Oc4cc(-n5cccn5)ncn4)cc3)O2)c(=O)[nH]c1=O the results were PLK1 PBD block inactive.
Screening COc1cc(C(C(=O)NC2CCCC2)N(C(=O)c2snc(C(N)=O)c2N)c2ccccc2)cc(OC)c1OC (stereo not given) returned G9a inh inactive, JMJD2A Tudor inactive, PLK1 PBD block inactive, HP1b binding inh inactive, Sfp inh inactive and BAZ2B block inactive.
For OCc1ccccc1N=Cc1cccnc1 the results were G9a inh inactive, JMJD2A Tudor inactive, PLK1 PBD block inactive, HP1b binding inh inactive, Sfp inh inactive and BAZ2B block inactive.
Screening COc1cc(NC(=O)c2cc([N+](=O)[O-])ccc2N2CCOCC2)ccc1NC(=O)c1ccco1 returned JMJD2A Tudor inactive, PLK1 PBD block inactive, HP1b binding inh inactive, Sfp inh inactive and BAZ2B block 71µM.
For O=C(OCC#CCSc1nnc(-c2cccc3ccccc23)o1)c1ccc(Cl)c(C(F)(F)F)c1 the results were JMJD2A Tudor inactive.
`CC1=CC(=O)C=C(C)C1=NOc1ccccc1[N+](=O)[O-]` gave G9a inh 25.1µM, JMJD2A Tudor inactive, PLK1 PBD block inactive, HP1b binding inh inactive, Sfp inh 5.62µM and BAZ2B block inactive.
For C/C(=N\NS(=O)(=O)c1ccc(Br)cc1)c1ccc(-n2ccnc2)cc1 the results were G9a inh inconclusive, JMJD2A Tudor inactive, PLK1 PBD block inactive, HP1b binding inh inactive and BAZ2B block inactive.
Screening O=S(=O)(c1ccccc1)c1nc(-c2ccc(F)cc2)oc1N1CCCCCC1 returned G9a inh 13µM, JMJD2A Tudor inactive, HP1b binding inh inactive and BAZ2B block inconclusive.
`OCCCc1nc2n(n1)C(c1cccs1)C=C(c1ccccc1)N2` (stereo not given) gave G9a inh 40µM, Sfp inh inconclusive and BAZ2B block inactive.
`COc1ccc(NC(=O)C(Cl)=C(Cl)Cl)cn1` gave G9a inh inactive, JMJD2A Tudor inactive, PLK1 PBD block inactive, HP1b binding inh inactive, Sfp inh inactive and BAZ2B block inactive.
`O=C1CCC2S/C(=C/Nc3ccc(C(F)(F)F)cc3)C(=O)N12` (stereo not given) gave G9a inh inconclusive, JMJD2A Tudor inactive[11.4 µM], PLK1 PBD block 9.5µM, HP1b binding inh inactive, Sfp inh 22µM and BAZ2B block inconclusive.
`CCn1c(SCC(=O)Nc2cc(C)on2)nnc1-c1ccc(OC)cc1` gave G9a inh inactive, JMJD2A Tudor inactive, PLK1 PBD block inactive, HP1b binding inh inactive, Sfp inh inactive and BAZ2B block inactive.
Screening COc1cc(C(c2c(O)nc(SC)[nH]c2=O)c2c(O)nc(SC)[nH]c2=O)cc(OC)c1OC returned G9a inh inactive[0.501 µM], JMJD2A Tudor inactive, PLK1 PBD block inactive, HP1b binding inh inactive, Sfp inh inconclusive and BAZ2B block inactive.
`O=C(CCN1C(=O)/C(=C/c2ccco2)SC1=S)Nc1ccc(C(=O)O)c(O)c1` gave G9a inh 22µM, JMJD2A Tudor 50µM, PLK1 PBD block 12µM, HP1b binding inh 50µM, Sfp inh 56µM and BAZ2B block 45µM.
c1cnc(N2CCN(Cc3c[nH]c4ccccc34)CC2)nc1 was read as G9a inh inconclusive, JMJD2A Tudor inactive, PLK1 PBD block inactive, HP1b binding inh inactive, Sfp inh inactive and BAZ2B block inactive.
`CC(=O)Nc1ccc(SC[C@H](C)CN2CC[C@H](O)CCC2=O)cc1` gave G9a inh inactive[2.33 µM], JMJD2A Tudor inactive, PLK1 PBD block 19µM, HP1b binding inh inactive and BAZ2B block inactive.
For COc1ccccc1/C=C/CN1CCC(Oc2cc(C(=O)NC3CC3)ccc2OC)CC1 the results were G9a inh inactive, JMJD2A Tudor inactive, PLK1 PBD block inactive, HP1b binding inh inactive, Sfp inh inactive and BAZ2B block inactive.
For COC(=O)N/N=C(\C)c1ccc(-n2ccnc2)cc1 the results were G9a inh inactive, JMJD2A Tudor inactive, PLK1 PBD block inactive, HP1b binding inh inactive, Sfp inh inactive and BAZ2B block inactive.
Screening O=[N+]([O-])c1ccccc1/C=C/C=N/n1c(-c2ccc(Cl)cc2)n[nH]c1=S returned G9a inh 6.31µM, JMJD2A Tudor inconclusive, PLK1 PBD block inconclusive, HP1b binding inh inactive, Sfp inh inactive and BAZ2B block inconclusive.
CC1(c2ccc(Cl)cc2)NC(=O)N(CC(=O)Nc2ccc(N3CCCCC3)cc2)C1=O (stereo not given) was read as G9a inh 50µM, JMJD2A Tudor inconclusive, PLK1 PBD block inactive, HP1b binding inh inactive and BAZ2B block inconclusive.
O=C(NCCCN1CCCCCC1)c1cc2c(=O)oc3ccccc3c2s1 was read as G9a inh 79µM, JMJD2A Tudor inactive, PLK1 PBD block inactive, HP1b binding inh inactive, Sfp inh inactive and BAZ2B block inactive.
`O=C(Cn1nnc2ccccc2c1=O)N[C@H](C(=O)O)c1ccccc1` gave JMJD2A Tudor inactive[11.4 µM], PLK1 PBD block 29.9µM, HP1b binding inh inactive, Sfp inh inactive and BAZ2B block inactive.
CCOC(=O)N1C(=O)[C@@](CC)(c2ccccc2)N1C(=O)OCC was read as JMJD2A Tudor inactive, PLK1 PBD block 13.4µM, HP1b binding inh inactive, Sfp inh inactive and BAZ2B block inactive.
